JMJD2E inh = blocks human JMJD2E demethylase activity. B2RXH2. Potency, µM (highest dose often 57.1 µM), actives largely listed as inhibitors. JMJD2E catalytic domain, FDH-coupled NADH fluorescence (FDH is formaldehyde dehydrogenase). actives 1.6% (n = 230,000); note: nearly all actives have a fitted effect of over 50% in size
HPGD block = HPGD (human) dehydrogenase inhibition. actives 4.3% (n = 150,000). P15428. purified HPGD, NADH fluorescence kinetic, PGE2 substrate. Potency, µM, actives largely listed as inhibitors. AID 894
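20 nM HPGD preincubated 15 min at room temperature with compound in 50 mM Tris-HCl pH 8, 0.01% Tween 20. Started with 1 mM NAD+ and 30 uM prostaglandin E2; NADH fluorescence (360/450 nm) read 5 times over 30-s intervals, last minus first.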
PNC assembly inh = inhibitors of perinucleolar compartment assembly; PC3M PTB-GFP, PNC prevalence imaging, 16 h; stronger effect = lower value; activity change (PNC), negative = inhibition, % at 10 µM; actives 3.1% (n = 140,000);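 active = readout at or below -70, meaning at least 70% loss of cells showing the perinucleolar compartment, a nuclear body marking cancer cells; inconclusive = readout between -30 and a set limit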
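Compounds are pinned in duplicate onto adhered PC3M cells stably expressing GFP-tagged PTB and incubated 16 h at 37 C. Cells are then fixed, nuclei stained with Hoechst, and PNC-positive cells counted.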
ALDH1A1 block = ALDH1A1 (human) enzyme inhibition; P00352; Purified ALDH1A1, NADH fluorescence, propionaldehyde substrate; Potency, µM (titrated, usually from 75.3 µM), most hits filed as inhibitors; actives 7.3% (n = 220,000); AID 1030
Target sequence (P00352 whole entry, looked up): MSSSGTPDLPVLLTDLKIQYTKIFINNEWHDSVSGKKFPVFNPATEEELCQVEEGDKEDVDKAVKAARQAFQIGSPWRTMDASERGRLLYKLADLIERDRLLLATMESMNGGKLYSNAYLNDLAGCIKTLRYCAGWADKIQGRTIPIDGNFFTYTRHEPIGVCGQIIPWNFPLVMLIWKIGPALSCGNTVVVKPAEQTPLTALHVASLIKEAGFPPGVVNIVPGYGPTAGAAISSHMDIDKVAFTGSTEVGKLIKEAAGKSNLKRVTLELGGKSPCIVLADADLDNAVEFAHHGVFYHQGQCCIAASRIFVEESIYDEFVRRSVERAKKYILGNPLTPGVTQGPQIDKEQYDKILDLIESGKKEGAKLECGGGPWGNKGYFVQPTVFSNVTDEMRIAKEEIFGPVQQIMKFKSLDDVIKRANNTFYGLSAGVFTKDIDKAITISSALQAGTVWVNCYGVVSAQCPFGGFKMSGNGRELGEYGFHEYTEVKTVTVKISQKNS
Large screens that a line does not name were inactive. Sampled rows, rich in hits. Any-hit rate of the full collection: about 11%. Unless noted, calls come from the whole dose curve; as a rule, active = well fitted inhibition curve with a large enough effect (not every such curve was filed as active); inconclusive = small, poorly fitted or top-dose-only effect, or another doubt; inactive = no such curve, though single readings can be large or run the other way.

COc1ccc(NC(=O)/C(C#N)=C/c2ccc(Sc3nncn3C)c([N+](=O)[O-])c2)cc1	ALDH1A1 block 11µM (no result: HPGD block, PNC assembly inh)
CCCCCc1c(O)nc(SCCN2CCOCC2)[nH]c1=O	none (no result: HPGD block, PNC assembly inh)
COc1cccc(CNC(=S)Nc2cc(C)ccc2C)c1	ALDH1A1 block inconclusive (no result: HPGD block, PNC assembly inh)
COc1ccc(OC)c(NC(=S)NCc2ccc(S(N)(=O)=O)cc2)c1	ALDH1A1 block inconclusive (no result: HPGD block, PNC assembly inh)
COc1ccccc1OCCNC1CCCC1	PNC assembly inh -98, ALDH1A1 block inconclusive
CCOC(=O)NN1C(=O)c2ccccc2NC1c1ccc(N(C)C)cc1 (stereo not given)	JMJD2E inh inconclusive, ALDH1A1 block 18µM
Cc1ccc(CSc2ccc(-c3ccc4c(c3)OCO4)nn2)cc1	HPGD block inconclusive, ALDH1A1 block 11.2µM
CCC/C=C(\CCC)C(NP(=O)(c1ccccc1)c1ccccc1)c1ccc(C(F)(F)F)cc1 (stereo not given)	none (no result: PNC assembly inh)
CC1(C)CC(=O)C2=C(C1)NC1=C(C(=O)c3ccccc31)C2c1ccc(Cl)cc1 (stereo not given)	none
COc1ccccc1C(=O)NCc1ccncc1	PNC assembly inh inconclusive
Cc1nnc(SCC(=O)c2ccc(C(C)C)cc2)s1	none (no result: HPGD block, PNC assembly inh)
COc1ccc2c(c1)CC/C(=C\Nc1ccc3c(c1)OCO3)C2=O	JMJD2E inh inconclusive, ALDH1A1 block 2µM
O=[N+]([O-])c1ccc(Sc2nnnn2-c2ccccc2)c(Cl)c1	ALDH1A1 block 3.5µM
O=S(=O)(NCC1CCCO1)c1ccc(-c2ccc(Cl)cc2)cc1 (stereo not given)	ALDH1A1 block inconclusive (no result: HPGD block, PNC assembly inh)
COc1ccc(C)cc1NC(=O)C(OC(=O)c1cc(C)oc1C)c1ccccc1 (stereo not given)	PNC assembly inh inconclusive
CCOC(=O)c1c(-c2ccccc2Cl)csc1NC(=O)CSc1nc(C)cc(=O)[nH]1	HPGD block 14µM
CC(C)c1ccc(NC(=O)CCNS(=O)(=O)c2cccc3nonc23)cc1	PNC assembly inh -100, ALDH1A1 block 25µM
CCc1ccc(C2NC(=S)NC3=C2C(=O)CC(C)(C)C3)cc1 (stereo not given)	JMJD2E inh inconclusive, PNC assembly inh inconclusive, ALDH1A1 block 2.51µM
C[C@H]1CN(CCO)CCN1c1ccccc1	none (no result: JMJD2E inh, PNC assembly inh)
CN1CCN(c2nc3c(c(=O)n(C)c(=O)n3C)n2C)CC1	none (no result: JMJD2E inh, PNC assembly inh)
CCCc1nc2ccccc2c(=O)n1/N=C/c1ccccc1O	JMJD2E inh 32µM, PNC assembly inh inconclusive, ALDH1A1 block inconclusive
COc1cc(/C=C(\C#N)C(=O)N2CCOCC2)cc(Br)c1O	HPGD block 25µM, PNC assembly inh inconclusive, ALDH1A1 block inconclusive
COc1ccc(/C=N/n2cncn2)cc1Cn1nc(C)c([N+](=O)[O-])c1C	none (no result: HPGD block, PNC assembly inh, ALDH1A1 block)
CCOC(=O)C1CCCN(C(=O)Cc2ccc(Cl)cc2)C1 (stereo not given)	ALDH1A1 block inconclusive
COCCCN(CC(=O)Nc1ccc(N2CCOCC2)cc1)S(=O)(=O)c1ccccc1	ALDH1A1 block inconclusive (no result: HPGD block, PNC assembly inh)
Cc1ccc(SC(CC(=O)c2ccc(C)cc2)C(=O)O)cc1 (stereo not given)	PNC assembly inh inconclusive, ALDH1A1 block 0.13µM
CCOC(=O)/C(C#N)=C/c1ccc(OC(=O)c2ccccn2)cc1	JMJD2E inh inconclusive, ALDH1A1 block 8.9µM
CCOC(=O)c1ccccc1NC(=O)CC1SC(=NC)N(C)C1=O (stereo not given)	JMJD2E inh inconclusive, PNC assembly inh inconclusive
COc1ccc(NC(=O)c2ccc(S(=O)(=O)N3CCOCC3)o2)cc1	none (no result: HPGD block, PNC assembly inh)
CC1(C)CC(=O)C2=C(C1)NC(=O)NC2c1ccccc1 (stereo not given)	none (no result: HPGD block, PNC assembly inh)
C(=C\c1nc(-c2ccccc2)oc1Nc1ccc2ccccc2c1)/c1ccccc1	JMJD2E inh inconclusive (no result: PNC assembly inh)
O=C1CC(SCc2nc3ccccc3[nH]2)C(=O)N1c1ccc(Cl)cc1 (stereo not given)	PNC assembly inh inconclusive, ALDH1A1 block 25µM
CCCC[C@@H]1C[C@H]1[C@@H](NP(=O)(c1ccccc1)c1ccccc1)c1ccccc1OC	none (no result: PNC assembly inh)
O=C(CSc1nc2cc(Cl)ccc2s1)c1ccco1	HPGD block 22µM, ALDH1A1 block inconclusive
c1ccc(C2Oc3ccccc3C3CC(c4cccs4)=NN32)cc1 (stereo not given)	HPGD block inconclusive, ALDH1A1 block 13µM
C=CCn1c(-c2csc3c2CCC(C)C3)n[nH]c1=S (stereo not given)	HPGD block 20µM, PNC assembly inh inconclusive, ALDH1A1 block inconclusive
O=C(Nc1ccccc1O)c1ccc(NS(=O)(=O)c2cccc3cccnc23)cc1	none (no result: HPGD block, PNC assembly inh)
CC(=O)Nc1ccc2nc(-c3cccnc3)[nH]c2c1	HPGD block inconclusive, PNC assembly inh -100.0, ALDH1A1 block inconclusive
CN1CC[C@H](CN2c3ccccc3Sc3ccccc32)C1	none (no result: JMJD2E inh, PNC assembly inh)
O=C(c1cccc(F)c1)N1CCC2(CCCN(Cc3ccccc3)C2)CC1	none (no result: JMJD2E inh, PNC assembly inh)
FC(F)(F)c1cc(-c2ccco2)nc(NCc2cccs2)n1	JMJD2E inh inconclusive, ALDH1A1 block 8.9µM
CC(NC(=O)CCCn1cc([N+](=O)[O-])cn1)c1ccccc1 (stereo not given)	none (no result: HPGD block, PNC assembly inh)
N#Cc1c(-c2ccco2)nc(NCC2CCCO2)[nH]c1=O (stereo not given)	PNC assembly inh inconclusive
COc1ccc(C2=CC(=O)N(Nc3ccccc3)C2=O)cc1	none (no result: HPGD block, PNC assembly inh)
CC(=O)N[C@H](CC(C)C)C(=O)O	none (no result: PNC assembly inh)
c1ccc2oc(C3=NNC(=NC4CC4)SC3)cc2c1	HPGD block inconclusive, ALDH1A1 block 28.2µM
CCOc1cc(NC(=S)NCCCN2CCOCC2)c(OCC)cc1NC(=O)C1CCCCC1	none (no result: HPGD block, PNC assembly inh)
COCC(=O)Nc1ccc(N(C)C)cc1	HPGD block inconclusive, PNC assembly inh -80.9
CCOc1[nH]c(/N=C/c2ccco2)c(C#N)c1C#N	HPGD block inconclusive, ALDH1A1 block 20µM
O=[N+]([O-])c1ccc(O)c(/C=N/NC(=S)Nc2ccc(Cl)cc2Cl)c1	JMJD2E inh 8.9µM (no result: HPGD block, PNC assembly inh, ALDH1A1 block)
O=C(CCNS(=O)(=O)c1cccc2nonc12)NCc1cccs1	ALDH1A1 block 20µM
COc1cccc(-c2noc(Cn3nc(C)c([N+](=O)[O-])c3C)n2)c1	HPGD block 25.1µM
CC(C(=O)N1CCN=C1c1ccccc1)N1C(=O)c2ccccc2C1=O (stereo not given)	none (no result: HPGD block, PNC assembly inh, ALDH1A1 block)
Cc1ccc(C(O)(COC(=O)C(C)C)COC(=O)C(C)C)c(O)c1	ALDH1A1 block 7.9µM (no result: HPGD block, PNC assembly inh)
COCCn1c(=O)cnc2cnc(OC)nc21	none (no result: JMJD2E inh, HPGD block, PNC assembly inh)
Cc1cc(SCC(=O)c2cccs2)nc2ccccc12	HPGD block 4.5µM, PNC assembly inh inconclusive, ALDH1A1 block inconclusive
CN(c1ccccc1)S(=O)(=O)c1cccc(C(=O)Nc2ccc3c(c2)CCC3)c1	PNC assembly inh inconclusive, ALDH1A1 block 10µM
CCCCC(CC)C(=O)O (stereo not given)	none (no result: JMJD2E inh, PNC assembly inh)
COc1ccc(NC(=O)Cc2coc3cc(C)ccc23)cn1	none (no result: HPGD block, PNC assembly inh)
Cc1nn(C)c(C)c1/C=N/NC(=O)c1csc2ccccc12	PNC assembly inh inconclusive, ALDH1A1 block 22µM
Cc1ccc(S(=O)(=O)N2CCN(C(C)C(=O)Nc3ccccc3-c3ccccc3)CC2)cc1 (stereo not given)	ALDH1A1 block 7.94µM
